FBW7 activator = FBW7 E3 ligase activators, primary screen, biochemical, AlphaScreen, human | AID 1259310, 2017 | 650,000 tested, 0.13% active | AlphaScreen FBW7–phospho-cyclin E peptide binding, activator screen | normalized activity (activation), % at 26.1 µM; in the data active = normalized activity above about 1.9%;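 also: purified mutant Fbw7 with reduced substrate affinity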
GPR151 ag = activators of human GPR151, primary screen, cell-based, PathHunter beta-arrestin, luminescence; G-protein coupled receptor 151 (Homo sapiens), Q8TDV0; PathHunter beta-arrestin GPR151 cells; activation, % at 11.2 µM; 650,000 tested, 1% active; in the data active = activation above about 4.9%;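 also: 0% = median of compound wells and 100% = cells with positive control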
MITF inh = MITF inhibitors, primary screen, biochemical, AlphaScreen, human; AID 1259374, 2018; 650,000 tested, 0.91% active; AlphaScreen MITF homodimerization, bead proximity signal; inhibition, % at 2.6 µM; in the data active = inhibition above about 50%;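 also: 0% = vehicle wells with protein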
TEAD-YAP inh = TEAD-YAP interaction inhibition, primary screen, TEAD-YAP interaction inhibitor project, luminescence, HEK-TIYL cells | TEAD-Gal4/YAP UAS-luciferase luminescence | inhibition, % at 9.12 µM | 640,000 tested, 1.4% active | AID 1259422, 2018; in the data active = inhibition above about 32%;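 also: 0% = median of test compound wells and 100% = reference inhibitor wells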
GPR151 confirm = GPR151 activators, triplicate retest, confirmation, cell-based, PathHunter beta-arrestin, luminescence; 6,700 tested, under 10 active; activation, % at 11.2 µM; GPR151 PathHunter beta-arrestin cells, 90 min; % of EA-reagent control over plate median; shares compounds with GPR151 ag;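 active = mean percent activation across replicates above the confirmation screen cutoff of 4.91%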
GPR119 counter = GPR119 activators in beta-arrestin cells, counter-screen for GPR151 activator project, cell-based, PathHunter beta-arrestin, luminescence, triplicate; shares compounds with GPR151 ag; 90 min; 0 = compound-well median, 100 = enzyme-acceptor control; activation, % at 11.2 µM; 6,700 tested, 0.3% active;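 active = mean percent activation in the counterscreen above 29.09%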;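 also: counterscreen on off-target GPR119 to flag nonselective hits from the GPR151 activator screen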
Target sequence (Q8TDV5 whole entry, looked up): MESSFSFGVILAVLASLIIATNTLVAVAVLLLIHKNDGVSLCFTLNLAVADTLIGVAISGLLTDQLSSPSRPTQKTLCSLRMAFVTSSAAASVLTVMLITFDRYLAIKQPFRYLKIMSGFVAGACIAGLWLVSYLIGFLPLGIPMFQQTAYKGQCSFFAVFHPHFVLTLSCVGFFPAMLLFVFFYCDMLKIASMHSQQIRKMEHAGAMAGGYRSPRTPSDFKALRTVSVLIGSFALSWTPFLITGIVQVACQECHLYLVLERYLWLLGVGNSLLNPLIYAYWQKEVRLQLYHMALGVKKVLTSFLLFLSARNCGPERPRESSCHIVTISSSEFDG
Numbers without * were called inactive; / = not tested or not shown; ! = not confirmed by another sample. Sampled rows, rich in hits. Any-hit rate of the full collection: about 3.4%.

SMILES	FBW7 activator	GPR151 ag	MITF inh	TEAD-YAP inh	GPR151 confirm	GPR119 counter
O=C(Nc1ccc(Cl)cc1)c1cnc2ccccn12	0	-1	17	-23	/	/
CN(C)CCOC1=Cc2ccccc2Sc2ccc(Cl)cc21	1	5.7*	12	/	0	-6
CCN1/C(=C/C(=O)/C=C2\Sc3ccccc3N2CC)Sc2ccccc21	0	0	6	2	/	/
c1ccc(-c2noc(-c3ccncc3)n2)nc1	0	-9	11	1	/	/
CCN(c1ccccc1)S(=O)(=O)c1ccc(F)c(C(=O)NCCC(C)C)c1	0	2	7	5	/	/
O=C(CCn1cnc2ccccc2c1=O)N1CCN(Cc2csc(-c3ccccc3)n2)CC1	0	0	-4	21	/	/
Cc1ccsc1/C=N/NC(=O)C(=O)Nc1ccc(Cl)cc1	0	2	-3	-4	/	/
CCC(=O)OC1(C)C(=O)C=C2C=C(c3ccc(C#N)cc3)OC=C2C1=O (stereo unspecified)	0	5.0*	-18	/	1	6
N#CCCN1CCN(C(=O)NC2CCCCC2)CC1	0	1	5	1	/	/
CCOc1ccc(/C=C/C(=O)Nc2cc([N+](=O)[O-])ccc2C)cc1OC	0	6.5*	-12	8	1	8
COc1cc(C(=O)NNC(=O)CCN2CCCCC2)cc(OC)c1OC	0	4.9*	-16	9	-1	-14
COc1cc(/C=C2\SC(=S)N(c3cccc(C(=O)O)c3)C2=O)ccc1O	0	-2	9	-2	/	/
C=CCn1c(C(=O)OCC)cc2oc(C)cc21	0	5.7*	-7	4	0	6
COC(=O)c1ccccc1NC1=NS(=O)(=O)c2ccccc21	1	0	17	-2	/	/
O=c1c2c3c(sc2[nH]c(=S)n1-c1ccccc1)CN(Cc1ccccc1)CC3	0	5.3*	2	9	0	-6
COCCNC(=O)/C(C#N)=C/c1c(Oc2cccc(C)c2)nc2c(C)cccn2c1=O	0	6.1*	0	4	1	1
O=C(NCc1cccnc1)[C@@H]1C[C@H](NCC2CCCCC2)CN1Cc1ccc(Cl)cc1	0	0	15	10	/	/
Cc1nc2c(C(=O)N3CCN(c4cccc(Cl)c4)CC3)cnn2c(C)c1Cc1ccccc1Cl	0	5.3*	2	12	0	-5
CN(CCc1ccccn1)Cc1cccc2ccccc12	0	-1	-2	14	/	/
Cc1ccc(CN2C(=O)CSc3ccc(NC(=O)Nc4nc(C)cc(C)n4)cc32)cc1	0	7.4*	3	-15	0	-1
NC(=O)c1ccccc1Nc1nc(Nc2ccc(N3CCOCC3)c(Cl)c2)ncc1Cl	0	1	-10	22	/	/
O=C(NCCO)C(=O)NCC(c1cccs1)S(=O)(=O)c1ccccc1 (stereo unspecified)	0	4.9*	2	-1	0	-12
Cc1cc(C)cc(NS(=O)(=O)c2cc(C(N)=O)ccc2C)c1	0	13*	14	7	0	8
COc1ccc(C(=O)N/N=C/c2ccco2)cc1	0	6.9*	21	-32	0	-7
Cc1cc(C(=O)OCC(=O)c2ccc([N+](=O)[O-])cc2)ccc1[N+](=O)[O-]	0	1	7	-2	/	/
SMILES	FBW7 activator	GPR151 ag	MITF inh	TEAD-YAP inh	GPR151 confirm	GPR119 counter
COc1ccc2c(c1)O[C@H](c1ccc3c(c1)OCO3)C(OC(=O)NCc1ccc3c(c1)OCO3)C2=O (stereo partly specified)	0	10*	3	/	1	1
Cc1ccoc1C(=O)N1CCCC(CCC(=O)N2CCN(c3ccccn3)CC2)C1 (stereo unspecified)	0	0	5	0	/	/
COC(=O)c1cccnc1NC(=S)NNC(=O)C(C)Oc1ccccc1OC (stereo unspecified)	0	0	-4	-9	/	/
CCCNc1nc(N2CCc3ccccc3C2)nc2c1ncn2-c1ccsc1	0	0	22	-26	/	/
Oc1cccnc1I	0	0	-7	2	/	/
C=CCC(O)(CC=C)CNC1CCN(c2ccc(CC(=O)NCc3ccccc3)cc2)CC1	0	1	2	13	/	/
O=C(Nc1ccc2c(c1)OCO2)c1cccc(Nc2ccc3ncccc3c2)n1	0	6.3*	17	-13	-1	-9
COc1cc(Cl)cc2cc(C(=O)NNc3ccccc3)c(=O)oc12	0	1	30	-4	/	/
CC(=O)Nc1nnc(SCc2cc(=O)c(OC(=O)c3ccccc3[N+](=O)[O-])co2)s1	0	6.4*	12	6	0	1
CC(C)n1cnc2c(Nc3ccc4c(c3)OCO4)nc(Nc3ccccc3)nc21	0	0	12	5	/	/
CCO/C(C)=C/c1oc2ccc(-c3ccccc3)cc2[n+]1CCCS(=O)(=O)O	0	5.6*	6	6	0	-5
CS(=O)(=O)c1ccc2nc(NC(=O)/C=C/c3ccccc3Cl)sc2c1	0	0	7	1	/	/
COc1ccc(CCN2C(=O)CC(C(=O)Nc3ccc(Cl)cc3)SC2=Nc2ccc(F)cc2)cc1OC (stereo unspecified)	0	5.4*	13	-4	0	7
Cc1cccc(Cc2c(C)nc3c(C(=O)N4CCCC4)cnn3c2C)c1	0	2	-1	-6	/	/
COc1ccc(CCc2nc(C)cc(CN(C)C)c2O)cc1	0	1	-2	-4	/	/
CCc1cc2[nH]c(C(=O)OC)cc2s1	0	5.0*	2	-37	0	10
CCc1cccc(NC(=O)c2sccc2S(=O)(=O)N(C)c2ccc(C)cc2)c1	0	6.0*	-2	-5	0	-7
O=C(NCc1ccc(Cl)cc1Cl)Nc1ccccc1	1	-1	14	-45	/	/
O=C(Cc1c(O)c2ccccc2[nH]c1=O)NCCc1ccccc1	0	-1	6	9	/	/
Cc1cc2c(Nc3cccc(C(=O)O)c3)ncnc2s1	0	-3	16	2	/	/
O=c1[nH]c2ccccc2nc1C(F)(F)C(F)(F)C(F)(F)C(F)F	0	5.5*	-7	14	0	-4

Assay outcomes: PubChem BioAssay, The Scripps Research Institute Molecular Screening Center
